Measured values as given in PubChem BioAssay (NCI).
The panel holds about 83,000 compounds, 20% with a hit somewhere; the sample as a whole holds those more often.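 Growth was measured after 48 h exposure to one concentration of compound in 96-well plates. Values under 10 count as active.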 Calls of active or inactive are those of the source.

These molecules were tested on M14 melanoma (assay: NCI-60 one-dose screen, 48 h (100 = growth as untreated, 0 = no growth, -100 = all killed)). Conditions: 10 µM.
With `O=C(/C=C/c1ccccc1)c1nc2ccccc2n1Cc1ccc(Br)cc1` the growth was -51.8% (active). With `C=CC[Se]C(=O)c1cncc(C(=O)[Se]CC=C)c1` the growth was -86.7% (active). `COc1ccc(OC)c(/C=C/C(=O)c2nc3ccccc3n2Cc2ccc(F)cc2)c1` was tested, and the growth was -7.79% (active). In the case of `O=C(/C=C/c1ccc(F)cc1)c1nc2ccccc2n1Cc1ccc(Br)cc1`, the growth is reported as -57.7% (active). For `CC[C@]12C=CCN3CC[C@@]4(c5ccc(OC)cc5N(C)[C@H]4[C@@](O)(C(=O)OC)[C@@H]1OC(=O)CCCC[P+](c1ccc(C)cc1)(c1ccc(C)cc1)c1ccc(C)cc1)[C@@H]32`, the growth was -88.3% (active). `CC(C)N=C([Se])NC(=O)c1cccs1` was tested, and the growth was 8.28% (active). For `CC1=C(CCC=NNC(N)=O)C2=C(C)C3(CC3)[C@@](C)(O)C(=O)C2=C1`, the growth was -35.8% (active). In the case of `Cc1ccc2[nH]c(=S)n(-c3ccc(F)cc3)c(=O)c2c1`, the growth is reported as 100% (inactive). `C#CC[Se]C(=O)c1ccc2n[se]nc2c1` was tested, and the growth was 54.9% (inactive). `CC1=C(COCCOC(=O)c2ccc(S(=O)(=O)F)cc2)C2=C(C)C3(CC3)[C@@](C)(O)C(=O)C2=C1` was tested, and the growth was 11.1% (inactive). For `CC12CCC3(CCC(=O)NCCCNc4ccnc5cc(Cl)ccc45)[C@@](C)(OO[C@]3(C)O1)O2`, the growth was -2.43% (active). For `O=C(/C=C/c1ccc(Br)cc1)c1nc2ccccc2n1Cc1ccc(Br)cc1`, the growth was -26.7% (active). In the case of `COC(=O)CCn1c(-c2ccc(-n3cc(-c4ccc(O[C@H]5O[C@@H]6OC7(C)CC[C@H]8[C@H](C)CC[C@@H]([C@H]5C)[C@@]68OO7)cc4)nn3)cc2)nc2ccccc21`, the growth is reported as 25.4% (inactive). For `CC1=C(C=O)C2=C(C)C3(CC3)[C@@](C)(O)C(=O)C2=C1`, the growth was 13.6% (inactive). `N#C[Se]CC(=O)Nc1cccc(C(F)(F)F)c1` was tested, and the growth was -42.7% (active). For `CCC[Se]C(=O)c1ccc(C(=O)[Se]CCC)s1`, the growth was -63.4% (active). `C[C@H]1[C@@H](CC(=O)N[C@@H](Cc2coc3ccccc23)B(O)O)O[C@@H]2OC3(C)CC[C@H]4[C@H](C)CC[C@@H]1[C@@]24OO3` was tested, and the growth was -44% (active). In the case of `O=C(/C=C/c1ccco1)c1nc2ccccc2n1Cc1ccc(F)cc1`, the growth is reported as 88.2% (inactive). `COC(=O)C[C@](O)(CCC(C)C)C(=O)O[C@H]1C(OC)=C[C@@]23CCCN2CCc2cc4c(cc2[C@@H]13)OCO4` was tested, and the growth was -76.4% (active). `C[C@H]1[C@H](OC(=O)CCC(=O)N(CCCc2cn(-c3ccc(C#N)cc3)nn2)CCNc2ccnc3cc(Cl)ccc23)O[C@@H]2OC3(C)CC[C@H]4[C@H](C)CC[C@@H]1[C@@]24OO3` was tested, and the growth was 48.1% (inactive).

What follows are molecules tested on HCT-15 colon in the same assay as above. Conditions: 10 µM.
`COc1cc2cc(C(=O)N3C[C@@H](CCl)c4c3cc(OC(=O)N3CCN(C)[C@@H]5CSSC[C@H]53)c3ccccc43)[nH]c2c(OC)c1OC` was tested, and the growth was -18.7% (active). For `CC1=C(CCC=O)C2=C(C)C3(CC3)[C@@](C)(O)C(=O)C2=C1`, the growth was -71.1% (active). `COC(=O)C[C@](O)(CCC(C)C)C(=O)O[C@@H]1C(OC)=C[C@]23CCCN2CCc2cc4c(cc2[C@H]13)OCO4` was tested, and the growth was -32.9% (active). In the case of `O=C(/C=C/c1ccc(Cl)cc1)c1nc2ccccc2n1Cc1ccc(F)cc1`, the growth is reported as -1.45% (active). For `CC[C@]12C=CCN3CC[C@@]4(c5ccc(OC)cc5N(C)[C@H]4[C@@](O)(C(=O)OC)[C@@H]1OC(=O)CCC[P+](C1CCCCC1)(C1CCCCC1)C1CCCCC1)[C@@H]32`, the growth was 76.6% (inactive). In the case of `CC1=C2C(=C[C@@](C)(COP(=O)(Oc3ccccc3)Oc3ccccc3)[C@@H]2O)C(=O)[C@@](C)(O)C12CC2`, the growth is reported as -32.5% (active). `CC(=O)Oc1ccccc1C(=O)NC([Se])=NC1CCCCC1` was tested, and the growth was 3.57% (active). For `CCOP(=O)(CC(F)(F)C(F)(F)F)OCC`, the growth was -33.2% (active). In the case of `CC(C)C[C@H](NC(=O)CNC(=O)C[C@H]1O[C@@H]2OC3(C)CC[C@H]4[C@H](C)CC[C@@H]([C@H]1C)[C@@]24OO3)B(O)O`, the growth is reported as 22.7% (inactive). For `C[C@H]1[C@@H](Oc2ccc(-c3cn(-c4ccnc5cc(Cl)ccc45)nn3)cc2)O[C@@H]2OC3(C)CC[C@H]4[C@H](C)CC[C@@H]1[C@@]24OO3`, the growth was 12.8% (inactive). With `C[C@H]1[C@H](OC(=O)CCC(=O)N(CCCc2cn(-c3ccc([N+](=O)[O-])cc3)nn2)CCNc2ccnc3cc(Cl)ccc23)O[C@@H]2OC3(C)CC[C@H]4[C@H](C)CC[C@@H]1[C@@]24OO3` the growth was 15.8% (inactive). For `COc1cc2cc(C(=O)N3C[C@@H](CCl)c4c3cc(OC(=O)N3CCN(C)[C@@H]5CSSC[C@@H]53)c3ccccc43)[nH]c2c(OC)c1OC`, the growth was 1.23% (active). With `COc1cc2cc(C(=O)N3C[C@@H](CCl)c4c3cc(OC(=O)N3CCN(C(=O)CCC(=O)N5CCN(C)CC5)[C@@H]5CSSC[C@@H]53)c3ccccc43)[nH]c2c(OC)c1OC` the growth was -87.4% (active). `COC(=O)c1ccc(-n2cc(CCCN(CCNc3ccnc4cc(Cl)ccc34)C(=O)CCC(=O)O[C@@H]3O[C@@H]4OC5(C)CC[C@H]6[C@H](C)CC[C@@H]([C@H]3C)[C@@]46OO5)nn2)cc1` was tested, and the growth was -4.92% (active). With `O=C([Se]C1C=CCCC1)c1ccc(C(=O)[Se]C2C=CCCC2)s1` (centres undefined) the growth was -25.1% (active). With `O=C(/C=C/c1cccc(Br)c1)c1nc2ccccc2n1Cc1ccc(F)cc1` the growth was -31.6% (active). For `CC[C@]12C=CCN3CC[C@@]4(c5ccc(OC)cc5N(C)[C@H]4[C@@](O)(C(=O)OC)[C@@H]1OC(=O)CCC[P+](c1ccc(C)cc1)(c1ccc(C)cc1)c1ccc(C)cc1)[C@@H]32`, the growth was -91% (active). In the case of `O=C(NC([Se])=NC1CCCCC1)c1ccccc1`, the growth is reported as 44% (inactive). `O=C(/C=C/c1ccc(F)cc1)c1nc2ccccc2n1Cc1ccc(F)cc1` was tested, and the growth was -61% (active). `O=C(/C=C/c1ccccc1)c1nc2ccccc2n1Cc1ccc(Br)cc1` was tested, and the growth was -70.3% (active). In the case of `C=CC[Se]C(=O)c1cncc(C(=O)[Se]CC=C)c1`, the growth is reported as -37.4% (active). With `COc1ccc(OC)c(/C=C/C(=O)c2nc3ccccc3n2Cc2ccc(F)cc2)c1` the growth was -61.8% (active). In the case of `O=C(/C=C/c1ccc(F)cc1)c1nc2ccccc2n1Cc1ccc(Br)cc1`, the growth is reported as -73.9% (active). In the case of `CC[C@]12C=CCN3CC[C@@]4(c5ccc(OC)cc5N(C)[C@H]4[C@@](O)(C(=O)OC)[C@@H]1OC(=O)CCCC[P+](c1ccc(C)cc1)(c1ccc(C)cc1)c1ccc(C)cc1)[C@@H]32`, the growth is reported as -90.1% (active). With `CC(C)N=C([Se])NC(=O)c1cccs1` the growth was 34.9% (inactive). In the case of `CC1=C(CCC=NNC(N)=O)C2=C(C)C3(CC3)[C@@](C)(O)C(=O)C2=C1`, the growth is reported as -49.2% (active). `Cc1ccc2[nH]c(=S)n(-c3ccc(F)cc3)c(=O)c2c1` was tested, and the growth was 98.9% (inactive). For `C#CC[Se]C(=O)c1ccc2n[se]nc2c1`, the growth was 25.8% (inactive). For `CC1=C(COCCOC(=O)c2ccc(S(=O)(=O)F)cc2)C2=C(C)C3(CC3)[C@@](C)(O)C(=O)C2=C1`, the growth was -29.6% (active). With `CC12CCC3(CCC(=O)NCCCNc4ccnc5cc(Cl)ccc45)[C@@](C)(OO[C@]3(C)O1)O2` the growth was 6.51% (active). `O=C(/C=C/c1ccc(Br)cc1)c1nc2ccccc2n1Cc1ccc(Br)cc1` was tested, and the growth was -68.4% (active). For `COC(=O)CCn1c(-c2ccc(-n3cc(-c4ccc(O[C@H]5O[C@@H]6OC7(C)CC[C@H]8[C@H](C)CC[C@@H]([C@H]5C)[C@@]68OO7)cc4)nn3)cc2)nc2ccccc21`, the growth was 10.4% (inactive). With `CC1=C(C=O)C2=C(C)C3(CC3)[C@@](C)(O)C(=O)C2=C1` the growth was -29.3% (active). With `N#C[Se]CC(=O)Nc1cccc(C(F)(F)F)c1` the growth was -84.8% (active). With `CCC[Se]C(=O)c1ccc(C(=O)[Se]CCC)s1` the growth was -71% (active). In the case of `C[C@H]1[C@@H](CC(=O)N[C@@H](Cc2coc3ccccc23)B(O)O)O[C@@H]2OC3(C)CC[C@H]4[C@H](C)CC[C@@H]1[C@@]24OO3`, the growth is reported as -62.3% (active). With `O=C(/C=C/c1ccco1)c1nc2ccccc2n1Cc1ccc(F)cc1` the growth was 32.3% (inactive). For `COC(=O)C[C@](O)(CCC(C)C)C(=O)O[C@H]1C(OC)=C[C@@]23CCCN2CCc2cc4c(cc2[C@@H]13)OCO4`, the growth was -29.7% (active). For `C[C@H]1[C@H](OC(=O)CCC(=O)N(CCCc2cn(-c3ccc(C#N)cc3)nn2)CCNc2ccnc3cc(Cl)ccc23)O[C@@H]2OC3(C)CC[C@H]4[C@H](C)CC[C@@H]1[C@@]24OO3`, the growth was 12.1% (inactive).
